Screening results as filed in PubChem BioAssay.
The list is not random: actives were taken first. Their share in the collection is about 12%.
Sfp inh – blocks B. subtilis Sfp PPTase activity. Q9F4F7. Biochemical Sfp PPTase activity, qHTS. Potency, µM, actives largely listed as inhibitors. hit rate 3.5% among 310,000. AID 1490;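 further: the enzyme is Sfp with the accession as filed and its product quenches rhodamine fluorescence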
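Fluorescence-quenching assay: 15 nM Sfp-PPTase preincubated 15 min at room temperature with compound, then 5 uM rhodamine-CoA and 12.5 uM BHQ-2-labelled YbbR peptide added. Fluorescence (ex 525/em 598 nm) read at start and after 30 min; difference gives rate.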
HP1b chromo inh – blocks HP1-beta chromodomain binding to methylated histone tails; P83916; AlphaScreen HP1-beta / biotin-H3K9me3 peptide binding; Potency, µM (titrated, usually from 114 µM), actives largely listed as inhibitors; hit rate 0.56% among 390,000; AID 540317; further: nearly all actives have a fitted effect of over 70% in size
Target sequence (P83916 whole entry, looked up): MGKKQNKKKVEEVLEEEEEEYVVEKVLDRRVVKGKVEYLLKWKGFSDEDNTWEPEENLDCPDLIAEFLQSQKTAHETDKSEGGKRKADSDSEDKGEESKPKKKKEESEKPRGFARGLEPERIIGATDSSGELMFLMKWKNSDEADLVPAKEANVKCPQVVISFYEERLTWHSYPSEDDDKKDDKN
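AlphaScreen: HP1-beta (50 nM) preformed 30 min with biotin-H3(1-18)K9me3 peptide (50 nM) in PBS pH 7.4, 0.01% Tween-20. Compound added for 30 min at RT, then streptavidin donor/nickel chelate acceptor beads (10 ug/mL) for 30 min.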
BAZ2B inh – BAZ2B (human) inhibition. AlphaScreen BAZ2B-H3K14Ac peptide displacement. Potency, µM (titrated, usually from 114 µM), most hits filed as inhibitors. hit rate 4.4% among 360,000. AID 504333; further: nearly all actives have a fitted effect of over 60% in size
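Complex of BAZ2B and biotin-H3K14Ac (50 nM apiece) forms over 30 min at RT, then faces library compounds up to 110 uM for another 30 min; AlphaScreen beads added, 20 min dark incubation, luminescence read.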
G9a block – blocks human histone lysine methyltransferase G9a. Q96KQ7. G9a H3K9 monomethylation, AlphaScreen, 2 h. Potency, µM (titrated, usually from 102 µM), actives largely listed as inhibitors. hit rate 8.8% among 350,000. AID 504332; further: nearly all actives have a fitted effect of over 75% in size
Target sequence (Q96KQ7 913-1193 limits assumed): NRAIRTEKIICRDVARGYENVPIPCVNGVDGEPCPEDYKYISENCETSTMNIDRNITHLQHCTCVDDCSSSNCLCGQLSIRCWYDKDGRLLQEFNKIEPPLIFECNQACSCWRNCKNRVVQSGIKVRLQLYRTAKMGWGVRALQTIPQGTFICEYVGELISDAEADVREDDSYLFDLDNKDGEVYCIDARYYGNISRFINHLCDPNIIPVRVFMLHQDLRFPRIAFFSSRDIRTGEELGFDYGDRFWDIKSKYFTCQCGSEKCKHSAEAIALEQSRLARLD
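AlphaScreen detection with an anti-monomethyl H3K9 antibody quantified product after a 2 h room-temperature reaction containing 500 nM biotinylated H3K9 peptide, 20 µM SAM and 20 nM enzyme, which had been preincubated 15 min with compound.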
L3MBTL1 inh – blocks human L3MBTL1; AlphaScreen L3MBTL1–H3K9me1 peptide binding; Potency, µM (series often up to 57.1 µM), actives largely listed as inhibitors; hit rate 0.66% among 230,000; further: nearly all actives have a fitted effect of over 60% in size
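AlphaScreen proximity signal between nickel-chelate acceptor and streptavidin donor beads (final 10 ug/mL) reports binding of 50 nM L3MBTL1 to 75 nM biotin-H3 K9me1 peptide; complex incubated with compounds 30 min at room temperature; cefsulodin titration as control.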
JMJD2A Tudor inh – JMJD2A Tudor domain (human) inhibition; O75164; Potency, µM (titrated, usually from 114 µM), most hits filed as inhibitors; AID 504339; AlphaScreen JMJD2A-Tudor / H3K4me3 peptide binding; hit rate 4.4% among 390,000; further: nearly all actives have a fitted effect of over 50% in size
A number is an active result; ! = a repeat was not active; [ ] = another dose, or the depositor's remark. The call rests on the fitted dose curve; in most records, active means well fitted curve in the direction sought with a large enough effect; inconclusive means small, poorly fitted or top-dose-only effect, or another doubt; inactive means no such curve, though single readings can be large; an effect the other way counts as inactive or inconclusive.

Screening Cc1nnc(NC(=O)CSc2ccc([N+](=O)[O-])cn2)s1 returned Sfp inh inactive, HP1b chromo inh inactive, BAZ2B inh inactive, G9a block inconclusive, L3MBTL1 inh inactive and JMJD2A Tudor inh inactive.
For O=C(CSc1nc2ccccc2c(=O)n1-c1ccccc1)N1CCCC1 the results were Sfp inh inactive, HP1b chromo inh inactive, BAZ2B inh inactive, G9a block 50µM and JMJD2A Tudor inh inactive.
Screening NC(=S)Nc1cccc(F)c1 returned Sfp inh inactive, HP1b chromo inh inactive, BAZ2B inh inactive, G9a block inconclusive, L3MBTL1 inh inactive and JMJD2A Tudor inh inactive.
For COc1ccccc1-c1nnc(SCC#CCOC(=O)c2ccc(F)cc2)o1 the results were JMJD2A Tudor inh inactive.
`CCOC(=O)c1c(C)[nH]c(N=Nc2ccccc2)c1C` gave Sfp inh inactive, HP1b chromo inh 40µM, BAZ2B inh 35µM, G9a block 40µM and JMJD2A Tudor inh 56µM.
For CCOc1ccccc1N1CCN(Cc2ccc(Br)s2)CC1 the results were Sfp inh inconclusive, HP1b chromo inh inconclusive, BAZ2B inh inconclusive, G9a block inconclusive, L3MBTL1 inh inactive and JMJD2A Tudor inh 3.16µM.
Screening Cc1ccc(-n2c(=O)c3ccc(C(=O)NCc4ccco4)cc3n(Cc3ccccc3Cl)c2=O)cc1 returned HP1b chromo inh inactive, G9a block 1.6µM and JMJD2A Tudor inh inactive.
Screening COc1ccccc1CN1CC(C(=O)NCCc2ccc(C)o2)CCC1=O (configuration not stated) returned Sfp inh inconclusive, HP1b chromo inh inactive, BAZ2B inh inactive, G9a block inconclusive and JMJD2A Tudor inh inactive.
NS(=O)(=O)c1ccc(NS(=O)(=O)c2cccs2)cc1 was read as Sfp inh inactive, HP1b chromo inh inactive, BAZ2B inh inactive, G9a block inactive[12.7 µM] and JMJD2A Tudor inh inactive.
For CC(C)(C)NC(=O)C1CC(=O)N(CCc2ccc(F)cc2)C1 (configuration not stated) the results were Sfp inh inactive, HP1b chromo inh inactive, BAZ2B inh inactive, G9a block inactive, L3MBTL1 inh inactive and JMJD2A Tudor inh inactive.
`CCc1cc(C(=O)OC)c(NC(=O)CC2Nc3cc(C)c(C)cc3NC2=O)s1` (configuration not stated) gave Sfp inh inactive, HP1b chromo inh inactive, BAZ2B inh inactive, G9a block inconclusive, L3MBTL1 inh inactive and JMJD2A Tudor inh inactive.
`Fc1cccc(NC(=S)NNc2c3ccccc3nc3ccccc23)c1` gave Sfp inh inactive, HP1b chromo inh inconclusive, BAZ2B inh 7.1µM, G9a block 16µM and JMJD2A Tudor inh inconclusive.
Cc1ccccc1-n1c(SCc2c(C)noc2C)nnc1-c1cccnc1 was read as Sfp inh inconclusive, HP1b chromo inh inactive, BAZ2B inh inactive, G9a block 40µM, L3MBTL1 inh inactive and JMJD2A Tudor inh inactive.
Screening C=CCOC(=O)C(C(C)=O)C(NC(=O)OC)c1ccc(Cl)cc1 (configuration not stated) returned Sfp inh inactive.
For Cc1cc(O)cc2c1C(=O)/C(=C/c1ccco1)O2 the results were Sfp inh inactive, HP1b chromo inh inactive, BAZ2B inh inconclusive, G9a block inconclusive and JMJD2A Tudor inh inconclusive.
For CCN(Cc1ccccc1)C(=O)c1cc(-c2ccccc2)n[nH]1 the results were HP1b chromo inh inactive, BAZ2B inh inactive, G9a block inactive and JMJD2A Tudor inh inactive.
Screening Cc1cc(C)n2nc(CC(=O)NNC(=O)c3ccccc3Cl)nc2n1 returned Sfp inh inactive, HP1b chromo inh inactive, BAZ2B inh inactive, G9a block 7.1µM and JMJD2A Tudor inh inactive.
For CN(C)c1ccc(NC(=O)CSc2nnc(C3CCCCC3)n2N)cc1 the results were Sfp inh inactive, HP1b chromo inh inactive, BAZ2B inh inconclusive, G9a block 40µM and JMJD2A Tudor inh inconclusive.
`O=C(CCS(=O)(=O)c1cc2c3c(c1)CCN3C(=O)CC2)Nc1cccc(Br)c1` gave HP1b chromo inh inactive, BAZ2B inh inactive, G9a block inconclusive and JMJD2A Tudor inh 79µM.
`CNc1nc(-c2ccc(N(C)C)cc2)nc2ccccc12` gave Sfp inh inactive.
`Cc1ccc2nc(N(CCN(C)C)C(=O)c3ccc4c(c3)OCCO4)sc2c1` gave Sfp inh inactive, HP1b chromo inh inactive, BAZ2B inh inconclusive, G9a block 45µM and JMJD2A Tudor inh inconclusive.
`CCOC(=O)C1=C(C)N=c2s/c(=C\c3cccc(OCC(=O)O)c3)c(=O)n2C1c1ccccc1OC` (configuration not stated) gave Sfp inh 79µM, HP1b chromo inh inactive, BAZ2B inh 50µM, G9a block 40µM and JMJD2A Tudor inh inconclusive.
For COC(=O)[C@H](C)[C@@H]1C[C@@]1(C)[C@@H](NC(=O)OCc1ccccc1)c1ccccc1 the results were Sfp inh inactive, HP1b chromo inh inactive, BAZ2B inh inactive, G9a block inactive, L3MBTL1 inh inactive and JMJD2A Tudor inh inactive.
For COc1ccccc1N(C)S(=O)(=O)c1ccc(C(=O)Nc2ccc(N3CCOCC3)cc2)cc1 the results were Sfp inh inactive, HP1b chromo inh inactive, BAZ2B inh inconclusive, G9a block 39.8µM, L3MBTL1 inh inactive and JMJD2A Tudor inh inconclusive.
For Cc1c2cnn(CC(=O)NCc3ccc(F)cc3)c(=O)c2c(C)n1Cc1cccc(Cl)c1 the results were HP1b chromo inh inactive, BAZ2B inh inactive, G9a block inactive and JMJD2A Tudor inh inactive.
Screening CCNC(=O)C1CCCN(c2nn3cc(-c4ccc(C)cc4)nc3s2)C1 (configuration not stated) returned HP1b chromo inh inactive, BAZ2B inh inactive, G9a block inactive and JMJD2A Tudor inh inactive.
`O=C(NCCCn1ccnc1)Nc1ccc(Cl)cc1` gave Sfp inh inactive, HP1b chromo inh inactive, BAZ2B inh inactive, G9a block inactive, L3MBTL1 inh inactive and JMJD2A Tudor inh inactive.
For COC(=O)c1ccc2c(c1)C(C)(C)C(/C=C/c1ccc(OC)c(OC)c1OC)=[N+]2C the results were Sfp inh 18µM, HP1b chromo inh inactive, BAZ2B inh inconclusive, G9a block inactive[0.0925 µM], L3MBTL1 inh inactive and JMJD2A Tudor inh 56µM.
O=[N+]([O-])/C(C(Cl)=C(Cl)Cl)=C(/Sc1ccccc1)N1CCCCC1 was read as Sfp inh inactive, HP1b chromo inh inactive, BAZ2B inh 35µM, L3MBTL1 inh inactive and JMJD2A Tudor inh inconclusive.
